The list is not random: actives were taken first. Their share in the collection is about 7.3%.
VACV Venus inh = vaccinia inhibition (Venus reporter); hit rate 0.46% among 330,000; Potency, µM (series often up to 36.5 µM), for the others: top-dose activity change, negative = inhibition, usual class: inhibitors; Vaccinia virus Venus reporter expression, fluorescence; calls by dose curve; tested in A549 cells; also: potency is read from the fitted curve at half-maximal effect; nearly all actives have a fitted effect of over 30% in size
HCMV antiviral = human cytomegalovirus inhibition. activity change, negative = inhibition, % at 57.5 µM. AID 1259415. HFF cells, HCMV-luciferase reporter, 72 h; stronger effect = lower value. hit rate 4.5% among 410,000; in the data active = activity change below about -60%; inconclusive = no clear call, values can overlap the other calls; inactive = above about -39%
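HFF cells seeded 16 h at 37C, treated with compounds, infected with luciferase-reporter HCMV at MOI 1 PFU/cell; luciferase read at 72 h post infection, normalized to buffer-only and Salinomycin controls.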
VACV mCherry inh = inhibitors of vaccinia virus infection (mCherry reporter signal); Vaccinia virus mCherry reporter infection, fluorescence; Potency, µM (series often up to 36.5 µM), without a hit: top-dose activity change, negative = inhibition, most hits filed as inhibitors; hit rate 0.63% among 310,000; AID 720579; calls by dose curve; tested in A549 cells; also: potency is read from the fitted curve at half-maximal effect; nearly all actives have a fitted effect of over 35% in size
FMDV antiviral = antivirals against foot and mouth disease virus. FMDV antiviral cell-based qHTS. Potency, µM (top dose mostly 57.9 µM), without a hit: top-dose activity change, negative = inhibition, usual class: inhibitors. hit rate 1.2% among 410,000; calls by dose curve; tested in HEK293T cells; also: read-out not given here; potency is read from the fitted curve at half-maximal effect; nearly all actives have a fitted effect of over 45% in size
HCV inhibitor = inhibitors of hepatitis C virus infection; Huh7.5.1 HCVcc-Cre infection, luciferase reporter, 44 h; Potency, µM (highest dose often 41.8 µM), for the others: at the highest dose activity change, negative = inhibition, usual class: inhibitors; hit rate 3.4% among 340,000; AID 651820; active = well fitted inhibition curve with a large enough effect; inconclusive = small, poorly fitted or top-dose-only effect, or another doubt; inactive = no such curve, though single readings can be large or run the other way; also: potency is read from the fitted curve at half-maximal effect
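Compounds are dispensed onto cells plated 4 h earlier at 1,000 per well, with HCVcc-Cre virus (about 0.5 moi) added next. Following 44 h of culture, luminescent signal is measured for 15 sec after 15 min with substrate at room temperature.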
An asterisk follows results filed as active; i = inactive; ? = inconclusive; nt = no result shown; [ ] = another dose, or the depositor's remark. % is scaled to controls: 0 for no effect and ±100 for the full control effect.

SMILES	VACV Venus inh	HCMV antiviral	VACV mCherry inh	FMDV antiviral	HCV inhibitor
CNC(=O)Nc1cccc(-c2cc(-c3c(Cl)cccc3Cl)no2)c1	-15%	-74*	-8%	-25%	-24%
Cc1cc(C)c(C(=O)CSc2nnc(C)s2)c(C)c1	-2%	-61*	-6%	4%	-9%
C[C@@H](Nc1nc(Cl)nc2nc[nH]c12)c1ccccc1	?	nt	-17%	nt	nt
CCC1=[N+](CC(=O)c2ccc(C)cc2)CCn2c(C)ccc21	-23%	-63*	?	-23%	?
COc1ccc(-c2csc(NC(=O)Cc3cc(OC)c(OC)c(OC)c3)n2)cc1OC	-25%	?	-23%	14µM*	?
CCN(Cc1ccccc1)S(=O)(=O)c1ccc(-c2coc(C)n2)cc1	0%	-3	2%	-15%	nt
O=C(NCC(c1ccco1)N1CCN(c2ccc(F)cc2)CC1)c1cccs1 (stereo unspecified)	-6%	6	-12%	-12%	-25%
Cc1ccc(Sc2ncccc2C(=O)O)cc1C	5%	-67*	-9%	?	21%
O=c1cc(CSc2ncn[nH]2)[nH]c2c(Cl)cccc12	-19%	-1	-11%	-4%	nt
COc1ccc(CCNC(=O)c2cc3c(=O)n4ccccc4nc3n(CC3CCCO3)c2=N)cc1OC (stereo unspecified)	6%	17	-9%	-23%	8.9µM*
O=C(CCn1c(=O)[nH]c2ccccc21)NCC1Cc2cc(Cl)cc(-c3ccncc3)c2O1 (stereo unspecified)	-17%	nt	i	-9%	nt
Cc1ccc(CNS(=O)(=O)c2cc3c(cc2Cl)NC(=O)CO3)o1	0%	0	-17%	-8%	nt
O=C(CSc1n[nH]c(-c2ccccc2Cl)n1)N1CCN(c2ccccc2)CC1	-3%	37	-7%	35µM*	nt
CC(C)(C)C1CCc2c(sc(NC(=O)c3cccc(Cl)c3)c2C(=O)NCc2ccco2)C1 (stereo unspecified)	-15%	-19	-21%	0%	nt
CCOC(=O)c1c(NC(=S)N2CCCCC2)sc2c1CCN(C(=O)OCC)C2	2%	-98*	-1%	-17%	-69%
COc1ccccc1CNC(=O)Cc1c(C)c2c(cc(C)c3c(C)coc32)oc1=O	-16%	-25	-18%	2%	nt
COc1cc(NS(=O)(=O)c2ccc(NC(=S)NC(=O)CC(C)C)cc2)nc(OC)n1	?	20	11µM*	94%	9%
CCN(CC)CCCN=Cc1c(O)n(CCc2ccc(OC)c(OC)c2)c(=O)[nH]c1=O	nt	3	nt	-21%	-6%
CC(C)C[C@H](NC(=O)[C@H](CCCCN)NC(=O)[C@H](CCCNC(=N)N)NC(=O)[C@H](C)NC(=O)[C@H](CO)NC(=O)[C@H](CCCCN)NC(=O)[C@H](CCCNC(=N)N)NC(=O)[C@H](C)NC(=O)CNC(=O)[C@@H](NC(=O)[C@H](Cc1ccccc1)NC(=O)CNC(=O)CNC(=O)[C@@H](N)Cc1ccccc1)[C@H](C)O)C(=O)N[C@@H](C)C(=O)N[C@@H](CC(N)=O)C(=O)N[C@@H](CCC(N)=O)C(=O)O	-13%[3.33 µM]	nt	-14%[3.33 µM]	8%[6.7 µM]	nt
O=C1NC(=O)N(Cc2ccccc2Cl)C(=O)/C1=C/c1cccs1	?	-97*	-15%	22µM*	38%
O=C(NC1CCCc2ccccc21)c1ccc(Br)cc1 (stereo unspecified)	-20%	-17	-11%	12%	-19%
Oc1ccc(Cl)cc1-c1cc(-c2cccc(Br)c2)n[nH]1	nt	-93*	nt	6%	11µM*
Cc1ccc(N=C2NC(=O)CS2)c(C)c1	-17%	-10	nt	0%	23%
Cc1nc2sccn2c1CN1CCOc2ccc(CN3C[C@@H](C)O[C@@H](C)C3)cc2C1	-26%	nt	-27%	?	nt
COc1ccc(-n2c(CSc3ccc(Cl)cc3)n[nH]c2=S)cc1	nt	-1	nt	nt	nt
COc1ccccc1CCc1nc2ccccc2n1C1CCN(C(=O)c2cc(C)nn2C)CC1	-1%	nt	-8%	-7%	nt
N#Cc1ncc(-c2ccc3c(c2)OCCOCCOCCOCCO3)nc1C#N	-15%	-73*	i	40µM*	-9%
O=C(NC1CCCCC1)C(c1ccc2ncccc2c1)N(Cc1ccccc1)C(=O)c1cccs1 (stereo unspecified)	-23%	-62*	0%	nt	?
N#Cc1sc2nccc(Nc3ccccc3)c2c1N	-18%[7.34 µM]	-87*	-2%[7.34 µM]	?	?
CCOC(=O)[C@@H](C)N(Cc1ccc(OC)cc1)S(=O)(=O)N(Cc1ccccc1)[C@H](C(=O)OC)C(C)C	?	-79*	-24%	-21%	?

High-throughput results as filed in PubChem BioAssay.
